35 molecules from PubChem BioAssay can be followed below.

Where “and” joins values, the source holds several entries; their conditions need not be identical. Equal values may be shown once. Values without a mark were called inactive.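 The calls were made as follows: active = compounds killing one labelled cell type while sparing the other, by normalised counts and ratio limits, not self-fluorescent; inactive = the rest.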

The nature of this assay: EMT-state selective cytotoxicity in co-culture – imaging, PC-3E GFP, TEM4-18 mCherry, primary screen (AID 1345086).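 Also: normalised mesenchymal count divided by normalised epithelial count so high means epithelial killing; cells exposed to compound for 72 h before imaging.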 Conditions: PC-3E GFP / TEM4-18 mCherry co-culture, imaging cell counts; at 1 µM; actives lie on both sides.
On to `COc1cc(OC)c(OC)cc1C=O`, for which the red/green cell ratio (normalised) was 1.04.
To `[N-]=[N+]=CC(=O)OCC(N)C(=O)O` (stereo not given) belongs 1.35.
Under `C[C@H](N)[C@H](O)c1ccc(O)c(O)c1` stands 1.17; under `S=C=NCc1ccccc1`, 0.83; under `CC[N+]1(C)CCCC(OC(=O)C(O)(c2ccccc2)c2ccccc2)C1` (stereo not given), 0.98.
Under `CC1=NCCc2c1[nH]c1cc(O)ccc21` stands 0.98; under `C[C@@H](N)[C@@H](O)c1ccccc1`, 0.97; under `COc1cc([C@@H]2c3cc4c(cc3[C@@H](O)C3COC(=O)C32)OCO4)cc(OC)c1O` (stereo not given in full), 1.06.
Turning to `ClC1C(Cl)C(Cl)C(Cl)C(Cl)C1Cl` (stereo not given), the red/green cell ratio (normalised) is 1.19.
As for `O=C(O)CC[N+](=O)[O-]`, the red/green cell ratio (normalised) is 1.06.
With `C=CCC1(C(C)CCC)C(=O)N=C(S)NC1=O` (stereo not given), the red/green cell ratio (normalised) was 1.3.
Turning to `O=C1C=C2C=C[C@@H]3C[C@@]2(O1)[C@H]1CCCCN31`, the red/green cell ratio (normalised) was 0.9.
For `CCCCCCCCCCCCCCCC[n+]1ccccc1`, the red/green cell ratio (normalised) is 0.76.
To `OC1CCCCC1N1CCC(c2ccccc2)CC1` (stereo not given) belongs 0.98.
As for `N[C@H](CO)Cc1ccccc1`, the red/green cell ratio (normalised) was 1.
As for `CC(N)Cc1ccc(O)cc1` (stereo not given), the red/green cell ratio (normalised) is 0.93.
With `O=C1C(Cl)=C(Cl)C(=O)C(Cl)=C1Cl`, the red/green cell ratio (normalised) is 1.04.
In the case of `COc1cc2c(cc1OC)C(C)NCC2` (stereo not given), the red/green cell ratio (normalised) is 1.03.
As for `CC1(C)C2CC(=O)[C@]3(C)C(CC[C@@]4(C)[C@H](c5ccoc5)OC(=O)C5OC543)[C@@]2(C)[C@@H](O)C[C@H]1O` (stereo not given in full), the red/green cell ratio (normalised) is 1.04.
With `O=[N+]([O-])c1cc([As](=O)(O)O)ccc1O`, the red/green cell ratio (normalised) was 1.34.
To `COc1cc2ccc(=O)oc2c2ccoc12` belongs 1.01; to `COc1ccc2c(c1O)-c1c(OC)c(OC)cc3c1[C@H](C2)N(C)CC3`, 1.1; to `COc1ccc2c(c1)[nH]c1c(C)nccc12`, 0.67.
To `NC(N)=NOCC[C@H](N)C(=O)O` belongs 1.04; to `CN1C2CCC1CC(OC(c1ccccc1)c1ccccc1N)C2` (stereo not given), 0.76.
Under `COC1=C[C@@H]2[C@@H]3Cc4ccc(OC)c(O)c4[C@]2(CCN3C)CC1=O` stands 0.75; under `O=C1C=CC(=O)c2c(O)cccc21`, 0.98; under `CCOP(=S)(OCC)Oc1nc(Cl)c(Cl)cc1Cl`, 0.91.
`NCCc1c[nH]c2ccccc12`: the red/green cell ratio (normalised) is 1.06.
Consider `CN[C@@H](C)[C@@H](O)c1ccccc1`, for which the red/green cell ratio (normalised) is 1.05.
Take `COc1ccc2c3c([nH]c2c1)C(C)=NCC3`: the red/green cell ratio (normalised) is 0.92.
As to `CN1CCc2cc3c(cc2C1O)OCO3` (stereo not given), the red/green cell ratio (normalised) is 1.09.
As to `CNC(C)C(O)c1ccccc1` (stereo not given), the red/green cell ratio (normalised) was 0.97.
`CN(C)[C@@H]1C(=O)C(C(N)=O)=C(O)[C@@]2(O)C(=O)C3=C(O)c4c(O)ccc(Cl)c4[C@@](C)(O)[C@H]3C[C@@H]12`: the red/green cell ratio (normalised) was 0.9 and 1.54.
Under `CC1=C(O)C(=O)C=C2C1=CC=C1[C@@]2(C)CC[C@@]2(C)[C@@H]3C[C@](C)(C(=O)O)CC[C@]3(C)CC[C@]12C` stands 0.62.
